Compound activity as filed in PubChem BioAssay.
Sampled rows, rich in hits. Any-hit rate of the full collection: about 7.5%.
FLuc counter – inhibits or activates purified firefly luciferase, miR-21 counter-screen | P08659 | purified FLuc, Km substrates, luminescence inhibition | Potency, µM (series often up to 57.5 µM), inactives show at the highest dose activity change, negative = inhibition, hits mostly inhibitors | actives 6.9% (n = 360,000);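 also: plate controls were vehicle for no effect and reference inhibitor for full effect; nearly all actives have a fitted effect of over 55% in size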
Target sequence (P08659 whole entry, looked up): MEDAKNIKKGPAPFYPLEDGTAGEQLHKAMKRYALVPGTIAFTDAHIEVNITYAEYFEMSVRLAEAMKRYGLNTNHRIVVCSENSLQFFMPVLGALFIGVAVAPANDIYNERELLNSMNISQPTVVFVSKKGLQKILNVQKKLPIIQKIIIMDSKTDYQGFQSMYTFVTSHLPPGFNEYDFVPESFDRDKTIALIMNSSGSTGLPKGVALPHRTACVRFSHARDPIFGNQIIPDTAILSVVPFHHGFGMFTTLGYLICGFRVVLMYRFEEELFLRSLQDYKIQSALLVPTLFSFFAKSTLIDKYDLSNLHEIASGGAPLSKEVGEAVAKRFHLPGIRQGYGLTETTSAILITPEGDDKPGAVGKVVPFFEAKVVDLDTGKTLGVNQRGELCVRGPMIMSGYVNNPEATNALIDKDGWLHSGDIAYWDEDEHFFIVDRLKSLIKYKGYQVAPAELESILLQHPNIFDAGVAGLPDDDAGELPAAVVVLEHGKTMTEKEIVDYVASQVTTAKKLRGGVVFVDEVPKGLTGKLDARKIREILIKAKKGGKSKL
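Purified P. pyralis luciferase (10nM final) with 10uM D-luciferin and 10uM ATP (Km levels) in 50mM Tris acetate pH 7.5, 10mM Mg acetate, 0.01% Tween-20, 0.05% BSA; qHTS 6-point titration, ~60 µM downward; luminescence read.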
SMN2 splice enh – SMN2 splice variant enhancement. HEK293 SMN2-luciferase splicing reporter, luminescence, 30-36 h. actives 2.8% (n = 210,000). Potency, µM (highest dose often 46.1 µM), without a hit: at the top dose activity change, positive = activation, hits mostly activators; also: % of control where 0% means no effect; nearly all actives have a fitted effect of over 55% in size
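HEK293 cells carry an SMN2 minigene-luciferase reporter in which exon 7 inclusion puts luciferase in frame. Cells were seeded at 2000 cells/well, attached for 10-12 hours, then exposed to compounds for 30-36 hours at 37C before ONE-Glo luminescence.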
KinaseGlo FLuc – counter-screen: inhibitors of Kinase-Glo firefly luciferase. Q27757. AID 1379. Potency, µM (doses to about 38.3 µM), for inactives: at the highest dose activity change, negative = inhibition, actives largely listed as inhibitors. Kinase-Glo luciferase, ATP luminescence, 8 min. actives 0.28% (n = 200,000); also: % is scaled to controls: 0 for no effect and ±100 for the full control effect; nearly all actives have a fitted effect of over 60% in size
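Light output from Kinase-Glo luciferase with luciferin and 10 uM ATP in 50 mM imidazole pH 7.2, KCl, MgCl2, Tween 20, BSA; compound pin-delivered, 8-min ambient incubation, then luminescence read.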
NPC1 promoter act – activators of NPC1 promoter. actives 2.4% (n = 320,000). Potency, µM (series often up to 9.22 µM), for the others: at the highest dose activation, most hits filed as activators. Huh7 NPC1 promoter luciferase reporter, 24 h; also: % of control where 0% means no effect; nearly all actives have a fitted effect of over 60% in size
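Stably transfected Huh7 (NPC1 promoter→luciferase), 1500 cells/well in Opti-MEM + 10% FBS, 2 h settle, then compound 24 h at 37 °C. Luminescence after 10 min with Amplite reagent.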
Rab9 promoter act – activates the Rab9 promoter; actives 2.8% (n = 320,000); Potency, µM (highest dose often 9.22 µM), inactives show at the top dose activation, negative = inhibition, actives largely listed as activators; Huh7 Rab9 promoter-luciferase reporter, luminescence, 24 h; AID 485297; also: % of control where 0% means no effect; nearly all actives have a fitted effect of over 60% in size
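Steps: seed 1500 Huh7 Rab9-luc cells per well, rest 2 h at 37 °C; add compound in DMSO; incubate 24 h; add luciferase reagent, 10 min ambient; read luminescence.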
ELG1 genotoxic – induces genotoxicity in HEK293T cells with luciferase-tagged ELG1 | HEK293T ELG1-luciferase reporter, luminescence, 16 h | Potency, µM (series often up to 46 µM), for the others: at the highest dose activity change, positive = activation, actives largely listed as activators | actives 1.3% (n = 330,000) | AID 504466; also: % of control where 0% means no effect; nearly all actives have a fitted effect of over 60% in size
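Step 1: seed 2,000 HEK293T ELG1-luciferase cells per well. Step 2: add compound or DMSO, incubate 16 hr at 37 °C. Step 3: ONE-Glo, 30 min at room temperature, read luminescence.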
Starred values were filed as active, the others as inactive; ? = inconclusive; . = no result shown; [ ] = remark or other dose. Calls follow the shape of the dose curve; as a rule, active = well fitted curve in the direction sought with a large enough effect; inconclusive = small, poorly fitted or top-dose-only effect, or another doubt; inactive = no such curve, though single readings can be large; an effect the other way counts as inactive or inconclusive. Potency is read from the fitted curve at half-maximal effect.

SMILES | FLuc counter | SMN2 splice enh | KinaseGlo FLuc | NPC1 promoter act | Rab9 promoter act | ELG1 genotoxic
COc1cccc(/C=C/C(=O)OCC(=O)c2c[nH]c3ccccc23)c1OC | -11% | -15% | 2% | -2% | 1% | 0%
O=C(Nc1ccc2oc(-c3cccc(F)c3)nc2c1)c1ccc2ccccc2c1 | 1% | -5% | . | . | . | .
CCCCOC(=O)Nc1ccc(N(C)C)cc1 | 3µM* | 11µM* | -11% | 4µM* | 2.8µM* | 9.2µM*
Cn1cc(Cl)c(C(=O)Nc2cccc(Cl)c2Cl)n1 | 0% | 56% | 1% | 18% | 26% | -1%
COc1ccc(NC(=O)C#Cc2ccccc2)cc1 | 8.5µM* | . | . | 1.4µM* | ? | ?
CCS(=O)(=O)Nc1cccc(-c2ccc3nnc(C)n3n2)c1 | 4% | 163% | 3% | -6% | 2% | ?
O=C(NCC1CCCN(C(=O)c2cscn2)C1)c1ccc(-c2ccccc2)cc1 (configuration not stated) | 17µM* | . | -1% | -2% | 5% | 5%
CCCCC/C=C\C\C=C/C=C/C=C/[C@@H](SCC(N)C(=O)O)[C@@H](O)CCCC(=O)O (some centres not stated) | . | 11% | 1% | . | . | .
CC(=O)c1ccc(NC(=O)c2cc(Cl)sc2Cl)cc1 | 15µM* | 13µM* | -1% | 2.8µM* | 2.2µM* | ?
COc1ccccc1C(=O)NNC(=O)c1ccc(C)cc1 | 15µM* | . | . | 26% | ? | ?
O=C(c1ccccc1)N1CCC(c2nc3ccccc3o2)CC1 | -2% | . | . | . | . | .
Cc1cc(C)n2cc(COc3ccc4ccccc4c3)nc2n1 | 2.4µM* | 13µM* | 13% | 1.8µM* | 1.1µM* | ?
Cc1cccc(NC(=S)NC(=O)/C=C/c2ccco2)c1 | ? | 7% | 0% | -29% | -10% | ?
O=C1CCCCC1C(=O)c1cn(-c2ccc(Cl)c(Cl)c2)nn1 (configuration not stated) | 0.85µM* | 14µM* | -2% | 11% | 24% | ?
CC(=O)N1CCCc2cc(S(=O)(=O)N(C)CC(=O)Nc3cccc(Cl)c3C)ccc21 | -8% | . | . | . | . | .
CC(C)OC(=O)c1ccc(NC(=O)C2C3CC4OC(=O)C2C4C3)cc1 (configuration not stated) | 21µM* | 11µM* | 1% | ? | 2.8µM* | 12%
CC1=N/C(=C\c2ccc([N+](=O)[O-])cc2)C(=O)N1c1ccc(F)cc1F | 7.6µM* | . | . | -4% | -1% | -1%
O=C(CCCc1ccccc1)Nc1ccc2c(c1)OCCO2 | 2.1µM* | 6.3µM* | 1% | 0.5µM* | 0.45µM* | 2.1µM*
COc1ccc(OC)c(S(=O)(=O)NCC(c2cccs2)S(=O)(=O)c2ccc(F)cc2)c1 (configuration not stated) | 5% | . | . | . | . | .
O=C(OCCOc1ccccc1)c1cccc(S(=O)(=O)N2CCOCC2)c1 | 3% | . | . | -6% | 4% | -1%
CN1/C(=C\C=O)C(C)(C)c2ccccc21 | -1% | 0% | -3% | -6% | -6% | -2%
O=C(Nc1ccc(Cl)cc1)c1ccc(OCC2CCCO2)cc1 (configuration not stated) | 5.4µM* | 18% | 1% | ? | ? | ?
Cc1ccccc1-c1nc(Cc2ccccc2)no1 | 12µM* | ? | -3% | ? | ? | ?
CC(C)c1ccc(NC(=O)c2ccccc2NC(=O)C2CC=CCC2C(=O)O)cc1 (configuration not stated) | 27µM* | . | . | 15% | 15% | ?
CC(C)(C)NS(=O)(=O)c1ccc(C(=O)Nc2ccc3c(c2)OCO3)cc1 | ? | . | . | 7% | 5% | 16%
SMILES | FLuc counter | SMN2 splice enh | KinaseGlo FLuc | NPC1 promoter act | Rab9 promoter act | ELG1 genotoxic
C/C(=N\NC(=O)CSc1nc(C)[nH]c1[N+](=O)[O-])c1ccc(F)cc1 | 15µM* | . | . | 24% | ? | -6%
CCOc1ccc(N=c2scc(-c3ccccc3)n2CCO)cc1 | 15µM* | ? | 1% | 18% | 8% | 16%
O=C1NN(c2ccc(F)cc2)C(=O)/C1=C/c1cccs1 | 24µM* | . | -8% | -1% | -3% | -1%
COc1ccc2oc(=O)c(C(=O)Nc3ccccc3-c3ccccc3)cc2c1 | 5% | -1% | 4% | 0% | 0% | -6%
COc1cccc(Cn2c(=O)n(Cc3ccco3)c(=O)c3oc4ccccc4c32)c1 | -10% | . | . | . | . | .
COc1cccc(NC(=O)CN(C)C(=O)c2sc3cc(Cl)ccc3c2Cl)c1 | 4% | . | . | -2% | 0% | -3%
Cc1ccc(OC(=O)c2ccc3snnc3c2)cc1 | 9.5µM* | -16% | -3% | 3% | 0% | 3%
O=C(NCc1ccc(Cl)cc1)c1ccc(NC(=O)N2CC3CCCN3c3ccccc32)cc1 (configuration not stated) | -13% | -12% | . | . | . | .
COc1cccc(Nc2nnc(SCC3CCCCO3)s2)c1 (configuration not stated) | 12µM* | -28% | 7% | 29% | 10% | 14%
CCOCc1c(C(=O)NCC(c2ccco2)N2CCCC2)oc2ccccc12 (configuration not stated) | . | . | . | . | . | -1%
COc1ccc(-n2nc(C(=O)Nc3cc(C)ccn3)c3c4ccccc4n(C)c3c2=O)cc1 | 1% | 7% | . | . | . | .
Cc1nc2cc(NCc3ccc(Cl)cc3)ccc2n1C | 2.1µM* | . | . | 0.45µM* | 0.45µM* | 2.6µM*
Cc1ccc(C2c3c(oc4ccccc4c3=O)C(=O)N2CCCN2CCOCC2)o1 (configuration not stated) | 3% | 7.1µM* | -3% | 2% | 1% | 7%
COc1cccc(C(=O)Nc2nnc(-c3ccccc3)s2)c1 | 4.8µM* | . | . | 1.4µM* | 1.6µM* | ?
CCCCCC(=O)/C=C/[C@@H]1[C@@H](C/C=C\CCCC(=O)O)[C@@H](O)C[C@H]1O | . | 7% | 0% | . | . | .
O=C(O)c1cccc(N/N=C/c2sc(N3CCOCC3)nc2-c2ccccc2)c1 | 1.2µM* | 17%[1.84 µM] | -11% | 4µM* | 2.8µM* | 15µM*
c1ccc(-c2cnc(-c3ccccc3)nc2)cc1 | 0.3µM* | 7.1µM* | -25% | 0.56µM* | 0.35µM* | ?
COc1ccc2c(c1)c1c(c(=O)n(-c3ccccc3)c(=O)n1CC(=O)NCCC1=CCCCC1)n2C | 0% | . | . | . | . | .
O=C(/C=C/Nc1ccccc1C(F)(F)F)c1ccco1 | 1.2µM* | 10µM* | -21% | 2µM* | 0.71µM* | 2.9µM*
Cc1ccc(-c2nnc3ccccc3c2C(=O)Nc2cccc(Cl)c2)cc1 | 1% | . | . | . | . | .
COc1ccc(-c2nc(Cn3c(SCc4cccc(Cl)c4)nc4ccncc43)c(C)o2)cc1 | -3% | 18% | . | . | . | .
Cc1ccsc1/C=N/NC(=O)C(O)c1ccccc1 (configuration not stated) | -4% | . | . | -2% | 6% | 0%
CCN(C(=O)Nc1cccc(Cl)c1)c1ccccc1 | -2% | . | . | -4% | 6% | -4%
O=C(Nc1noc2ccccc12)c1cccc(F)c1 | 2.4µM* | ? | . | . | . | .
COc1cc(/C=C(\C#N)c2nc3ccccc3[nH]2)ccc1OC(=O)c1ccco1 | 0.95µM* | 35µM* | ? | 26% | ? | ?
O=C(NC(=S)Nc1ccc(NC(=O)c2ccccc2)cc1)c1ccc(F)cc1 | 1% | . | . | 20% | 2% | 10%
